The results in this text go back to PubChem BioAssay (NCI).

The panel holds about 83,000 compounds, 20% with a hit somewhere; the sample as a whole holds those more often.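 Compound tested at a single concentration for 48 hours in 96-well plates; a percent growth value below 10 was scored as active.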 Unmarked numbers belong to inactive results. Activity calls are given as the source filed them.

Some test systems named below: NCI-H23 lung; NCI-H226 lung; NCI-H322M lung; HOP-62 NSCLC; NCI-H460 lung; NCI-H522 lung; A549/ATCC NSCLC; 786-0 renal; COLO 205 colon; DU-145 prostate.
Common to all, as to assay: NCI-60 one-dose screen, 48 h (100 = growth as untreated, 0 = no growth, -100 = all killed)
Holding throughout (conditions): 10 µM

For `O=C(Cc1csc2nc(-c3ccc(Cl)cc3)cn12)N/N=C/c1ccccc1O`, the growth in the experiment with NCI-H23 lung was 59.5%; in the experiment on NCI-H226 lung, 56.2%; in the experiment with NCI-H322M lung, 51.4%; in the experiment with HOP-62 NSCLC it was 40.3%; with NCI-H460 lung, 18.5%; with NCI-H522 lung, 49.2%. Moreover, the growth with A549/ATCC NSCLC is 36.9%; in the experiment on 786-0 renal, 32.9%; in the experiment on COLO 205 colon, 16.5%; in the experiment with DU-145 prostate, -8.65% (active).

As for `Nc1nc(N=Nc2ccc(O)cc2)cc(=O)[nH]1`, the growth in the experiment with NCI-H23 lung was 101%; in the experiment with NCI-H226 lung it was 114%; in the experiment with NCI-H322M lung, 104%; in the experiment on HOP-62 NSCLC, 102%; with NCI-H460 lung, 107%; in the experiment on NCI-H522 lung, 112%. Besides, the growth in the experiment with A549/ATCC NSCLC was 111%; with 786-0 renal, 105%; with COLO 205 colon it was 106%; with DU-145 prostate, 116%.

`O=C(CCCCC(=O)Nc1ccc2c(c1)/C(=C/c1ccc[nH]1)C(=O)N2)NO`: the growth is 106% with NCI-H23 lung; 91.1% with NCI-H226 lung; 64.1% with NCI-H322M lung; 94.3% with HOP-62 NSCLC; 97.6% with NCI-H460 lung; 49.4% with NCI-H522 lung. For the same compound, the growth in the experiment on A549/ATCC NSCLC was 95.6%; in the experiment on 786-0 renal, 94.4%; with COLO 205 colon, 89%; in the experiment with DU-145 prostate it was 91.2%.

As to `CC(C)(C)c1cc(Br)cc(C(C)(C)C)c1O`, the growth in the experiment with NCI-H23 lung was 107%; in the experiment on NCI-H226 lung it was 97.5%; in the experiment with NCI-H322M lung, 96.7%; in the experiment with HOP-62 NSCLC, 120%; with NCI-H460 lung it was 117%; with NCI-H522 lung it was 115%. Moreover, the growth in the experiment with A549/ATCC NSCLC is 91.1%; with 786-0 renal, 103%; in the experiment with COLO 205 colon it was 113%; in the experiment on DU-145 prostate, 113%.

In the case of `CSc1nn(-c2ccccc2)c2ncnc(Oc3ccc(C)cc3)c12`, the growth was 91.8% in the experiment with NCI-H23 lung; 81.4% in the experiment on NCI-H226 lung; 82% with NCI-H322M lung; 67.5% in the experiment with HOP-62 NSCLC; 91% in the experiment with NCI-H460 lung; 75.5% in the experiment on NCI-H522 lung. For the same compound, the growth is 80% in the experiment with A549/ATCC NSCLC, 65.4% with 786-0 renal, 113% in the experiment with COLO 205 colon and 105% in the experiment on DU-145 prostate.

As to `COC(=O)C1=NNC(=S)N(c2cc(C)[nH]n2)C(=O)C1`, the growth was 99.1% in the experiment with NCI-H23 lung; 99.7% with NCI-H226 lung; 94.5% in the experiment with NCI-H322M lung; 115% with HOP-62 NSCLC; 111% in the experiment with NCI-H460 lung; 103% in the experiment with NCI-H522 lung. The growth in the experiment with A549/ATCC NSCLC is 106%; in the experiment on 786-0 renal, 96.9%; in the experiment with COLO 205 colon, 116%; with DU-145 prostate it was 107%.

For `CCCCCCNC(=O)Oc1ccc(/C(=C(/CC)Cc2ccccc2)c2ccc(OCCN3CCCCC3)cc2)cc1`, the growth is 91% in the experiment on NCI-H23 lung; 88.6% in the experiment on NCI-H226 lung; 91.4% in the experiment with NCI-H322M lung; 86.6% with HOP-62 NSCLC; 73.4% with NCI-H460 lung; 77.9% with NCI-H522 lung. Moreover, the growth was 76.7% in the experiment on A549/ATCC NSCLC, 78.6% in the experiment on 786-0 renal, 51.4% in the experiment on COLO 205 colon and 96.6% in the experiment with DU-145 prostate.

Regarding `COc1cc(OC)cc(-c2cncn2-c2ccc(-c3nc4cc(OC)cc(OC)c4s3)cc2)c1`, the growth in the experiment with NCI-H23 lung is 57.5%; in the experiment on NCI-H226 lung, 67.7%; in the experiment on NCI-H322M lung, 82.8%; with HOP-62 NSCLC, 79.7%; with NCI-H460 lung it was 51.3%; in the experiment with NCI-H522 lung, 61.3%. The growth was 45.4% in the experiment on A549/ATCC NSCLC, 66% in the experiment with 786-0 renal, 79.5% in the experiment with COLO 205 colon and 78.1% in the experiment with DU-145 prostate.

In the case of `CC(C)(Cl)CCC1=C(Cl)C(=O)c2ccccc2C1=O`, the growth in the experiment with NCI-H23 lung was 32.9%; in the experiment on NCI-H226 lung, 62.8%; in the experiment on NCI-H322M lung it was 100%; with HOP-62 NSCLC, 59%; in the experiment on NCI-H460 lung, 65.6%; with NCI-H522 lung, -29.7% (active). The growth with A549/ATCC NSCLC was 82%; in the experiment on 786-0 renal it was 101%; in the experiment with COLO 205 colon it was 84%; in the experiment on DU-145 prostate, 104%.

As for `COc1ccc(-c2nc3sc(-c4ccc(OC)cc4)c(-c4ccc(OC)cc4)n3c2/C=C/c2ccc(C(C)C)cc2)cc1`, the growth was 95.6% with NCI-H23 lung; 90.9% with NCI-H226 lung; 96.5% in the experiment on NCI-H322M lung; 95.1% in the experiment on HOP-62 NSCLC; 101% in the experiment on NCI-H460 lung; 76.5% in the experiment on NCI-H522 lung. Besides, the growth was 95.2% with A549/ATCC NSCLC, 99.2% with 786-0 renal, 107% in the experiment on COLO 205 colon and 115% in the experiment with DU-145 prostate.

Consider `O=C(Nc1cccc(-n2cc(-c3ccncc3)c(-c3cc(O)cc(Cl)c3)n2)c1)c1cc(C(F)(F)F)cc(C(F)(F)F)c1`, for which the growth with NCI-H23 lung is 42.7%; with NCI-H226 lung, 96%; with NCI-H322M lung, 74.1%; in the experiment with HOP-62 NSCLC it was 58.3%; with NCI-H460 lung, 19.9%; in the experiment on NCI-H522 lung it was 17.8%. In addition, the growth in the experiment with A549/ATCC NSCLC was 27.3%; with 786-0 renal, 55.1%; with COLO 205 colon it was 38.7%; with DU-145 prostate it was 62.1%.

As for `CCCCCCCCCCCCC1C/C=C\CCCC(=O)O1` (stereo not given), the growth is 91.1% in the experiment on NCI-H23 lung; 167% with NCI-H226 lung; 108% in the experiment with NCI-H322M lung; 106% with HOP-62 NSCLC; 109% in the experiment with NCI-H460 lung; 98.1% in the experiment with NCI-H522 lung. The growth was 80.7% in the experiment with A549/ATCC NSCLC, 98.4% in the experiment on 786-0 renal, 113% with COLO 205 colon and 130% with DU-145 prostate.

Turning to `O=C1/C(=C\c2ccc(Cl)cc2)CN(C(=S)Nc2ccccc2)C/C1=C\c1ccc(Cl)cc1`, the growth was -52.8% (active) with NCI-H23 lung; -70.1% (active) in the experiment on NCI-H226 lung; -20.7% (active) with NCI-H322M lung; -55.4% (active) with HOP-62 NSCLC; -70.8% (active) with NCI-H460 lung; -88.2% (active) in the experiment with NCI-H522 lung. Further, the growth with A549/ATCC NSCLC is -21.4% (active); in the experiment with 786-0 renal, -86% (active); in the experiment on COLO 205 colon it was -86.1% (active); in the experiment with DU-145 prostate, -73.2% (active).
